Reference: PubChem BioAssay AID1671188 (National Center for Advancing Translational Sciences (NCATS), 2021)
The campaign covered roughly 100,000 compounds. About 250 (0.25%) were called active. Another 7% or so got no clear call; they are omitted. Many of the other results were omitted from the sample, so actives are more common in it than they were. A number with no mark means an inactive call. Calls follow the shape of the dose curve; as a rule, active = well fitted inhibition curve with a large enough effect; inconclusive = small, poorly fitted or top-dose-only effect; inactive = flat fitted curve, though single readings scatter.

Each compound was assayed against Alanine aminotransferase 2 (Homo sapiens) (UniProt Q8TD30) (assay: Primary qHTS assay for inhibitors of Glutamate pyruvate transaminase 2 (GPT2)). Conditions: Recombinant GPT2, coupled pyruvate oxidase/HRP Amplex Red fluorescence; series mostly up to 57.7 µM; activity change, negative = inhibition: at the top concentration.
Experimental: Assay Provider: Zhenghe John Wang Ph.D.
Case Western Reserve University, Cleveland OH
Glutamate pyruvate transaminase 2 (GPT2) catalyzes the reversible transamination of glutamate and pyruvate to provide a-ketoglutarate and alanine. We have optimized an assay for GPT2 enzymatic activity that couples pyruvate formation to detection of fluorescence using an established pyruvate oxidase/horseradish peroxidase / Amplex Red system.
Screening conditions were 250uM a-KG, 2mM L-alanine, and 10ng/uL GPT2 in […] of solution; 10uL of Amplex reaction mix (outlined below) were added so that final concentrations of Amplex reagents in 50uL were 0.2mM ThPP, 0.2U/mL PO and HRP, and 50uM Amplex.
NOTE: The volume of GPT2 in the system depends on the activity of it. The activity is different every batch. You need to test the activity before the assay. For full plate assay with automation, plate 20uL of GPT2 buffer to pin into, then add 10uL of GPT2 dilution followed immediately by 10uL of substrate dilution. 2 Columns of the plate were devoted to GPT2 buffer ([…] PH7.5, 0.0001% Tween) + 50uM AOA (known GPT2 inhibitor) to serve as a positive control. Complete the assay as normal. Amplex-red buffer: […] PH7.5, 1 mM EDTA, 1 mM MgCl2.
1. Combine a-KG and L-alanine at desired concentrations and incubate for at least 10 minutes at 37C. Stocks of L-alanine and a-KG are diluted in distilled water. However, the stocks were diluted in GPT2 buffer for the assay.
2. Prepare GPT2 dilution at the desired concentration in GPT2 buffer.
3. Plate 40uL of GPT2 dilution with 40uL of substrate dilution and let incubate for 30 minutes at room temperature.
4. Add 20uL of Amplex reaction mix prepared as follows: 1.5uL 200U/mL Horseradish Peroxidase, 200mM Thiamine Pyrophosphate, 200U/mL Pyruvate Oxidase; 7.5uL 10mM Amplex Red; 288uL Amplex Buffer.
5. Incubate for 30 minutes at room temperature in the dark, then image using AM_Amplex_Fluorescence on plate reader nearest the window.
% is scaled to controls: 0 for no effect and ±100 for the full control effect; potency is read from the fitted curve at half-maximal effect.
Also: nearly all actives have a fitted effect of over 60% in size.

Chain of Alanine aminotransferase 2 (Homo sapiens) (Q8TD30 whole entry, looked up): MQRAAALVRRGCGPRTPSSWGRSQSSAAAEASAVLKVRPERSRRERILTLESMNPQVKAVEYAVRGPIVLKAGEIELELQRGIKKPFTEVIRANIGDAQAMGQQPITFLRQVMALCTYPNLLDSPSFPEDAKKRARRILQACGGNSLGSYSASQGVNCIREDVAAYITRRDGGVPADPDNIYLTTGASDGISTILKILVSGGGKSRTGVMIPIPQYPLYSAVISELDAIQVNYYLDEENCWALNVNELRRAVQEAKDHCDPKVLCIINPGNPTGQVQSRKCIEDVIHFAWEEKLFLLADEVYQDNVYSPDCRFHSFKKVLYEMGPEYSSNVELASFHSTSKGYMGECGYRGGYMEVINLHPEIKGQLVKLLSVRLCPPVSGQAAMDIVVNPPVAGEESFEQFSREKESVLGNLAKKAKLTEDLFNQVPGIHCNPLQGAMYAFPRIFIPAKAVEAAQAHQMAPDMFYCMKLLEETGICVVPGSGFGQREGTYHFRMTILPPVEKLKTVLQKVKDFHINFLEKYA

SMILES	activity change, negative = inhibition	outcome	Potency
COC(=O)[C@@H]1CN(C(=O)c2cccnc2)CCN1C(C)=O	-50.5% [at 88.5 µM]		
CC(=O)N[C@H]1CN(c2cncc(C(=O)N3CCCC3)n2)C[C@@H]1C1CC1		inactive	
O=C(NC1CCN(C(=O)c2ccc(-c3cncnc3)cc2)CC1)c1ccccn1	4%		
Cc1cc(S(=O)(=O)NCC2CCOCC2)ccc1F	-5.6%		
COCCN1C(=O)N(CCc2ccccc2)C(=O)C12CCN(C/C=C/c1ccccc1)CC2	0.511%		
CC(C)C(=O)NC1CCCc2c1[nH]c1c(Cl)cccc21 (centres undefined)	-0.0645%		
CCc1cccc2c(C(CC(=O)NCC(C)C)c3cccc(OC)c3)c[nH]c12 (centres undefined)	2.13%		
Cc1cc2ncc(C(=O)NCC3CC3)cn2n1	-7.15% [at 88.5 µM]		
O=C(CCc1nnn2c1CN(C(=O)NCc1ccc(F)cc1)CC2)N1CCOCC1		inactive	
CCOc1ccc(CCCC(=O)N2CC[C@@](C)(O)[C@@H](O)C2)cc1C	3.96%		
O=C(C1CCC1)N1CCC(n2cnnc2C2CC2)CC1	-0.859%		
COc1ccc(CC(=O)NC2CCN(Cc3ccc(-c4ccccc4OC)cc3)C2)cc1 (centres undefined)		inactive	
Cc1cc(C)c(C(=O)N2CCOC(Cc3ccc(F)cc3)C2)o1 (centres undefined)	1.05%		
Cc1cccc(-c2cccc(CN3CCC(NC(=O)Cc4ccc(F)cc4)CC3)c2)c1		inactive	
CC[C@H]1CN(S(=O)(=O)c2ccc(OC)cc2)CC[C@H]1CC(=O)Nc1ccccc1	-8.11% [at 88.5 µM]		
Cc1ccc(C)c(CN2C(=O)NC3(CCCN(C(=O)c4ccc(C)c(F)c4)C3)C2=O)c1 (centres undefined)		inactive	
CC[C@@H]1Cc2cc(O)ccc2C2=C1c1ccc(O)cc1C[C@H]2CC			11.2 µM (active)
Cc1nn(C(=O)CCC(=O)N2CCC(CCOc3ccccc3)C2)c2ccccc12 (centres undefined)		inactive	
O=C(c1cnccn1)N1CCC(N2C(=O)C(OCC3CC3)C23CCOCC3)CC1 (centres undefined)	-7.16%		
CCCN(C)c1nccnc1OC1CCN(C(=O)c2ccnn2C)C1 (centres undefined)	2.99%		
CC(NC(=O)c1ccc(C(C)(C)C)cc1)C(=O)N1CCN(c2ccccn2)CC1 (centres undefined)	-5.47%		
COc1ccc(C(=O)N(C)Cc2ccc(F)cc2)cc1	0.769% [at 88.5 µM]		
O=C1CC(c2noc(-c3cc(Cl)ccc3F)n2)CN1c1ccc(F)cc1 (centres undefined)		inactive	
CN(CC1CCOCC1)C(=O)c1ccccc1	-2.97%		
O=C(Nc1ccccc1)N1CCCC(C(=O)N2CCCC(c3nc4ncccc4[nH]3)C2)C1 (centres undefined)	-5.86%		
CC(C)Cc1cc(CNc2nc(C(C)(C)C)nc3c2cnn3C)no1	-29.9%		
CCOC(=O)c1ccc(NC(=O)Cn2c(N3CCOCC3)nc(CC)cc2=O)cc1		inactive	

SMILES	activity change, negative = inhibition	outcome	Potency
FC(F)(F)c1ccc(CN2CCn3c(nnc3-c3ccccc3)C2)cc1	-4.47%		
CCOC(=O)C1CCN(C(=O)c2ccc3nnc(Cc4ccc(Cl)cc4)n3c2)CC1	4.47%		
CC1(C(=O)N2CCN(c3ccccn3)CC2)CCCc2cnc(Nc3cccnc3)nc21 (centres undefined)	-3.53% [at 88.5 µM]		
C#CCN(Cc1nc(-c2cc(OC)ccc2F)oc1C)C1CCCCC1		inactive	
COC(=O)[C@@H]1Cc2ncn(Cc3ccc(Cl)cc3)c2CN1Cc1ccc(N(C)C)cc1	2.35%		
CC(C)Cn1c(=O)c(C(=O)N2CCN([S+](=O)([O-])c3cccc(C(F)(F)F)c3)CC2)nc2cccnc21		inactive	
O=C(c1ccc2c(c1)CCCO2)N1CCCn2nc(C(O)C3CCC3)cc2C1 (centres undefined)		inactive	
COc1ccc(-n2nc(C)c([C@H]3C=C[C@@H](OC(=O)Nc4cccc(F)c4)C3)c2C)cc1	-5.57% [at 88.5 µM]		
COc1cccc(NC(=O)O[C@@H]2CO[C@H]3[C@@H]2OC[C@@H]3Nc2nccc(-c3cccs3)n2)c1	-1.4%		
Cc1ccncc1C(=O)N1CCC(Cn2c(C)cnc2-c2cccnc2)CC1	-12.9%		
COc1cccc(-c2ccc(CN3CCCC3C(=O)NCc3ccccc3Cl)cc2)c1 (centres undefined)	2.51%		
O=C(NCC1CCCO1)c1csc(N2CCN(c3ccccc3F)CC2)n1 (centres undefined)	-18.5%		
COc1ccc(C(=O)N2CC[C@@H](CC(=O)O)[C@@H](CCN3C[C@@H]4C[C@H](C3)c3cccc(=O)n3C4)C2)cc1		inactive	
COCCC1(CO)CCCN(C(=O)c2ccc(S(N)(=O)=O)cc2)C1 (centres undefined)	4.37%		
COc1cc2c(cc1CN1C[C@H]3CC[C@@H]1CN(C(=O)c1cnccn1)C3)CCC2	-13.2%		
Fc1cccc(C2CCCCCN2Cc2cn(-c3ccccc3)nn2)c1 (centres undefined)	-3.5% [at 11.5 µM]		
NC(=O)c1cccc(-c2ncc3c(n2)OCCN(CC2CC2)C3=O)c1		inactive [at 88.5 µM]	
CN(C)C(=O)c1ccc2oc(-c3ccnc(Cl)c3)nc2c1		inactive	
COCCOc1ccnc(-c2noc([C@@H]3CCCN3Cc3ccc(Cl)cc3)n2)c1		inactive [at 88.5 µM]	
COc1ccccc1-c1ccc2c(C(=O)NCCc3ccc(Cl)cc3)nn(C)c2n1		inactive	
Cc1cc(Cl)ccc1S(=O)(=O)N1CCn2c(nn(CC3CC3)c2=O)C1	1.51%		
O=C1NC2(CCN(Cc3ccc(F)cc3)C2)OCc2ccccc21 (centres undefined)		inactive [at 88.5 µM]	
CCc1cccc2c(C(CC(=O)NCC(C)C)c3ccccc3OC)c[nH]c12 (centres undefined)		inactive	
CC(C)(O)CCc1cccc(C(=O)NC2CCN(c3ncccc3C#N)CC2)c1	-5.56%		
Cc1ccccc1-c1cn(C)c(=O)n2cc(CNc3ccccc3)nc12	0.941% [at 88.5 µM]		
O=C(Cn1nc2c(cc1=O)CCCC2)NCCn1ccc2ccc(Cl)cc21		inactive	
COc1ccc(C(=O)N2C[C@@H](F)[C@@H](OCc3nc4ccc(C(F)(F)F)cc4[nH]3)C2)cc1	-4.76%		
